As usually defined, the inhibition is the change of the read-out against control, counted positive when it falls.

Values without a mark were called inactive. The list shows a part of the results. The source made the active and inactive calls.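 The calls were made as follows, unless noted: active = mean inhibition above a 50% cutoff; inactive = the rest.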

For one assay, the target named is Toll-like receptor 9 (Homo sapiens) (UniProt Q9NR96). As to the kind of experiment: TLR9-MyD88 association inhibitors, retest, confirmation, cell-based, CHO, BLA complementation, fluorescence, triplicate (AID 540250;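 active = mean inhibition across three repeats above about 21% taken from the earlier screen, limit read from the data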;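 also: blue over green emission ratio reports constitutive TLR9 MyD88 association via BLA complementation; 0% = DMSO vehicle wells and 100% = clavulanate BLA inhibitor wells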). The settings on record: CCF4 FRET ratio, at 4.98 µM, hits give high values.
Toll-like receptor 9 (Homo sapiens), sequence (Q9NR96 whole entry, looked up): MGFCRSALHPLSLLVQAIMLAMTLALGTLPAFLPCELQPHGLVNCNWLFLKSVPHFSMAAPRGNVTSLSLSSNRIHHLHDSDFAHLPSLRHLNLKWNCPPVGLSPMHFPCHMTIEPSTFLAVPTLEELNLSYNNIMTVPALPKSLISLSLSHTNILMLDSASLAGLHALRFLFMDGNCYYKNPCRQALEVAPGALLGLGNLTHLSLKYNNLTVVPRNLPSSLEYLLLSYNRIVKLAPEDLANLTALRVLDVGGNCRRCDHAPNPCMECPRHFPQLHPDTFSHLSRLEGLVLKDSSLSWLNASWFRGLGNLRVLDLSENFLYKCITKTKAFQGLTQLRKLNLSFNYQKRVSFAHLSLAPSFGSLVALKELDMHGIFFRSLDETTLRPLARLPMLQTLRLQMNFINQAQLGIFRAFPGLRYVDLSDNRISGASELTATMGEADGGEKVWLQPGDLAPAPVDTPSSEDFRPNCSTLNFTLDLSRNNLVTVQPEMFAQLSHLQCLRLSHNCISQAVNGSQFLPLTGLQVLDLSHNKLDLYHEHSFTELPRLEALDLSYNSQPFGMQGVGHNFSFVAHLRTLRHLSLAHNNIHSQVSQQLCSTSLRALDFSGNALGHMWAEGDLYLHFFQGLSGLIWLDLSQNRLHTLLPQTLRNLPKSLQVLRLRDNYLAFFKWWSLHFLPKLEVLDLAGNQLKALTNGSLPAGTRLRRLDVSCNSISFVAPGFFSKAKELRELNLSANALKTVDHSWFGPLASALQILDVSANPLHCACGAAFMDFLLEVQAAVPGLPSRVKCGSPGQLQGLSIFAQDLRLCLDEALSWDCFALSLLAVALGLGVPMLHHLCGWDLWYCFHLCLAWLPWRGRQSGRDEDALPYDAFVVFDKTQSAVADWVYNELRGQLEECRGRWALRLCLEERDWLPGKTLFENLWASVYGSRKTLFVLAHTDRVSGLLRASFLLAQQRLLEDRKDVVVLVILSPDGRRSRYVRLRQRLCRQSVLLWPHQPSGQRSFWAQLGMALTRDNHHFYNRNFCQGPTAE
As to `O=C1c2cccc3c([N+](=O)[O-])ccc(c23)C(=O)N1CC1CCCO1` (centres undefined), the inhibition was 45.8% (active).
For `CCN(CC)CCCC(C)n1c2nc(=O)[nH]c(=O)c-2nc2cc(Cl)ccc21` (centres undefined), the inhibition is 12.3%.
As to `CN(O)C(=S)c1ccccc1`, the inhibition is 5.28%.
`O=C(Nc1ccccc1Cl)/C(Cl)=C(\Cl)S(=O)c1ccccc1` (centres undefined): the inhibition was 39.3% (active).
As for `COc1ccccc1N1N=C(c2cccs2)CC1c1ccccc1` (centres undefined), the inhibition is 32.9% (active).
For the compound `O=C1NC(=O)C2C1C(c1ccc([N+](=O)[O-])cc1)=NN2Cc1ccccc1` (centres undefined), the inhibition is 25.8% (active).
As to `Cc1cccc(COc2ccccc2/C=N/Nc2ccc([N+](=O)[O-])cc2)c1`, the inhibition was 20.3%.

Test system in a further assay: not listed separately
Kind of assay: beta-lactamase reporter inhibitors in CHO cells, artefact control for TLR9-MyD88 binding inhibitor project, cell-based, fluorescence (AID 540251).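 Also: counterscreen of TLR9-MyD88 hits on CMV-driven BLA in CHO-K1 cells; 0% = DMSO alone and 100% = clavulanate blocking BLA; higher means less blue over green ratio so more BLA blockade.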 To be noted: CHO-BLA cells, CCF4 FRET ratio, at 4.98 µM, hits give high values.
Take `O=C1c2cccc3c([N+](=O)[O-])ccc(c23)C(=O)N1CC1CCCO1` (centres undefined): the inhibition was 73.2% (active).
In the case of `CCN(CC)CCCC(C)n1c2nc(=O)[nH]c(=O)c-2nc2cc(Cl)ccc21` (centres undefined), the inhibition is 14.8%.
For `CN(O)C(=S)c1ccccc1`, the inhibition was 0.06%.
`O=C(Nc1ccccc1Cl)/C(Cl)=C(\Cl)S(=O)c1ccccc1` (centres undefined): the inhibition is 24.5%.
For the compound `COc1ccccc1N1N=C(c2cccs2)CC1c1ccccc1` (centres undefined), the inhibition is 43.5%.
Take `O=C1NC(=O)C2C1C(c1ccc([N+](=O)[O-])cc1)=NN2Cc1ccccc1` (centres undefined): the inhibition is 25.6%.
As for `Cc1cccc(COc2ccccc2/C=N/Nc2ccc([N+](=O)[O-])cc2)c1`, the inhibition is 23.3%.

Test system in the next assay: not listed separately
As to the kind of experiment: CHO cell viability loss – luminescence, single concentration, cytotoxicity control for TLR9-MyD88 binding inhibitor project (AID 588336; in the data active = inhibition above about 11%). The settings on record: TLR9-MyD88 CHO cells cytotoxicity, at 4.98 µM, hits give high values.
With `O=C1c2cccc3c([N+](=O)[O-])ccc(c23)C(=O)N1CC1CCCO1` (centres undefined), the inhibition was 56.5% (active).
As to `CCN(CC)CCCC(C)n1c2nc(=O)[nH]c(=O)c-2nc2cc(Cl)ccc21` (centres undefined), the inhibition is -0.12%.
On the same count and under the same terms, next, `CN(O)C(=S)c1ccccc1`: 97.2% (active); `O=C(Nc1ccccc1Cl)/C(Cl)=C(\Cl)S(=O)c1ccccc1` (centres undefined): 96.4% (active); `COc1ccccc1N1N=C(c2cccs2)CC1c1ccccc1` (centres undefined): 2.88%.
As to `O=C1NC(=O)C2C1C(c1ccc([N+](=O)[O-])cc1)=NN2Cc1ccccc1` (centres undefined), the inhibition was 4.55%.
Consider `Cc1cccc(COc2ccccc2/C=N/Nc2ccc([N+](=O)[O-])cc2)c1`, for which the inhibition is -1.39%.

For another assay, the target named is Nuclear receptor coactivator 1 (Homo sapiens) (UniProt Q15788). Kind of assay: SRC1 coactivator transcriptional activity inhibitors, confirmation, cell-based, luminescence, quadruplicate (AID 588820;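 active = mean inhibition above 46.68%, the untreated control wells mean plus 3 SD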;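 also: 0% = DMSO wells and 100% = gossypol 36 µM treated wells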). The settings on record: HEK293 GAL4-SRC1 luciferase reporter, at 3.6 µM, hits give high values. On the technique in general: In a reporter assay the amount or activity of a reporter protein is the signal.
Nuclear receptor coactivator 1 (Homo sapiens), sequence (Q15788 whole entry, looked up, the tested form may be a part): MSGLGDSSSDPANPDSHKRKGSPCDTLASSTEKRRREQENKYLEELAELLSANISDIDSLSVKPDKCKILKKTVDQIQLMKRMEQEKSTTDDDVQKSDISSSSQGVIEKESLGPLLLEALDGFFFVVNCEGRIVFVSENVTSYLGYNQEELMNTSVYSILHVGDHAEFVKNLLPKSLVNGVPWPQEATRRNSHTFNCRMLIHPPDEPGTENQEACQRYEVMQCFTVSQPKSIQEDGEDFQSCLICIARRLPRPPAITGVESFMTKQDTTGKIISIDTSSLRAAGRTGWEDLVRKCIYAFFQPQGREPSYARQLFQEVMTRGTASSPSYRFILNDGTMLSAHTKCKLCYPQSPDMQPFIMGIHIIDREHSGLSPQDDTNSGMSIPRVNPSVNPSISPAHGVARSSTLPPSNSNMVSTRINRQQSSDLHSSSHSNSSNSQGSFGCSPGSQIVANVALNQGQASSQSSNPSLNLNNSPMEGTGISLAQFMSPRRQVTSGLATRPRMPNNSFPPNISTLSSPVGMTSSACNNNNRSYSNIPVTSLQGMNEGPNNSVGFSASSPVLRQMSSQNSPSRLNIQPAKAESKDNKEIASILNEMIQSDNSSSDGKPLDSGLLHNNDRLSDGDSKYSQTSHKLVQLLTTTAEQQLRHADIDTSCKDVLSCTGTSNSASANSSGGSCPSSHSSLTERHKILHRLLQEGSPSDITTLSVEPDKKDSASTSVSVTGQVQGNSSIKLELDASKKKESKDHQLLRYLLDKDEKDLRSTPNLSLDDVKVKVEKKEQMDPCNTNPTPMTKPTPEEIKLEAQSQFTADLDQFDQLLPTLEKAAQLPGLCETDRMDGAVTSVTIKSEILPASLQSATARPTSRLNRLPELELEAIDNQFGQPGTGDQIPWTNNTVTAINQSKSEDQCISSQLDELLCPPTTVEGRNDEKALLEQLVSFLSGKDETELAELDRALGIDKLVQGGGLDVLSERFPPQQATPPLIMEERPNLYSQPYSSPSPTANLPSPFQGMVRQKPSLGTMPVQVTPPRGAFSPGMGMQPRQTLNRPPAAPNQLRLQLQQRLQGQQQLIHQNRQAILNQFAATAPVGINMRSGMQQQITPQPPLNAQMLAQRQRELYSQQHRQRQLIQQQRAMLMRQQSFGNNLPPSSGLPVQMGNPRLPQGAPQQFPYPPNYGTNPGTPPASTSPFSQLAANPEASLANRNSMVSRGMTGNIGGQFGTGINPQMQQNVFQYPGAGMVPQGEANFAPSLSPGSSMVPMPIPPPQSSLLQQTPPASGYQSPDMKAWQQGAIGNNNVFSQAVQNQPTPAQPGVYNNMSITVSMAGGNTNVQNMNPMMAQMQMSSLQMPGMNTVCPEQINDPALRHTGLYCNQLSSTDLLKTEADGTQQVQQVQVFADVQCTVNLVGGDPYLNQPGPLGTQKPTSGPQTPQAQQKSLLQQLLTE
With `COc1ccc2c(c1)c(=Cc1ccc(N(C)C)cc1)c1cc(-c3ccccc3)[n+](C)n12`, the inhibition is 69.4% (active).
With `CCCCCCCCn1c2c(c(=N)c3c1CCC3)CCCC2`, the inhibition was 66.6% (active).
In the case of `COc1ccc2[nH]c3c(C)c4cc[n+](C)cc4c(C)c3c2c1`, the inhibition was 27.3%.

Test system in the next assay: not listed separately
As to the kind of experiment: VP16 transactivation inhibitors, counter-screen for SRC1 inhibitor project, cell-based, luminescence, high throughput (AID 588824; in the data active = inhibition above about 25%). The settings on record: cell-based VP16 transactivation luciferase luminescence; at 3.6 µM; hits give high values. A general note: The purpose of a counterscreen is to sort out artefacts and off-target activity.
Consider `COc1ccc2c(c1)c(=Cc1ccc(N(C)C)cc1)c1cc(-c3ccccc3)[n+](C)n12`, for which the inhibition is 83.8% (active).
Regarding `CCCCCCCCn1c2c(c(=N)c3c1CCC3)CCCC2`, the inhibition was 87.6% (active).
For `COc1ccc2[nH]c3c(C)c4cc[n+](C)cc4c(C)c3c2c1`, the inhibition was 45% (active).

For a further assay, the target named is Receptor-interacting serine/threonine-protein kinase 2 (Homo sapiens) (UniProt O43353). Kind of assay: NOD2-RIPK2 binding disruptors, retest, confirmation, fluorescence, CHO cells, BLA complementation, triplicate (AID 624370;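 active = mean inhibition across replicates above a set limit taken from the earlier primary screen, cut at about 21% in these data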;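 also: 0% = DMSO-only wells and the high end = clavulanate BLA-blocked wells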). To be noted: CCF4 FRET, at 4.98 µM, hits give high values.
Receptor-interacting serine/threonine-protein kinase 2 (Homo sapiens), sequence (O43353 whole entry, looked up): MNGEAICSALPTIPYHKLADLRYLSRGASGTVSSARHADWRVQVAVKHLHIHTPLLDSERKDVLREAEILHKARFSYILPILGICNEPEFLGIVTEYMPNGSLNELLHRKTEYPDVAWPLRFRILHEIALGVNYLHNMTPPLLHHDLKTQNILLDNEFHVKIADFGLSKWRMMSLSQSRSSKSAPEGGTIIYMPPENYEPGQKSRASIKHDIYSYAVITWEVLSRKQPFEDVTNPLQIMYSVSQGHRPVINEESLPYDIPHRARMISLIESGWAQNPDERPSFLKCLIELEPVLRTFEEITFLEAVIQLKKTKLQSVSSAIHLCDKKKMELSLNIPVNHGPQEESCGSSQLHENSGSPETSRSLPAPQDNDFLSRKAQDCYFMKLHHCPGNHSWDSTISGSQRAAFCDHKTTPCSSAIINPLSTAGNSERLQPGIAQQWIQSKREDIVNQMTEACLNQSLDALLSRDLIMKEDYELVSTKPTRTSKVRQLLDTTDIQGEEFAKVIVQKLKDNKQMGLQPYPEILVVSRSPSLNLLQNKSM
Regarding `O=C(/C=C/c1ccc(N2CCOCC2)cc1)c1ccccc1`, the inhibition was 29% (active).
The same measure, in the same setting: next, `O=C1c2cccc3c([N+](=O)[O-])ccc(c23)C(=O)N1CC1CCCO1` (centres undefined): 83% (active); `CCN(CC)CCCC(C)n1c2nc(=O)[nH]c(=O)c-2nc2cc(Cl)ccc21` (centres undefined): 38.1% (active); `O=C(Nc1ccccc1Cl)/C(Cl)=C(\Cl)S(=O)c1ccccc1` (centres undefined): 78.8% (active).
Regarding `COc1ccccc1N1N=C(c2cccs2)CC1c1ccccc1` (centres undefined), the inhibition is 51.8% (active).
`O=C1NC(=O)C2C1C(c1ccc([N+](=O)[O-])cc1)=NN2Cc1ccccc1` (centres undefined): the inhibition was 49.4% (active).
For `Cc1cccc(COc2ccccc2/C=N/Nc2ccc([N+](=O)[O-])cc2)c1`, the inhibition was 44.2% (active).

Test system in the next assay: not listed separately
Kind of assay: beta-lactamase reporter inhibitors in CHO cells, confirmation, artefact control for NOD2-RIPK2 interaction inhibitor project, cell-based, CHO-K1 CMV-bla, CCF4 FRET, fluorescence (AID 624371;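 active = mean inhibition above the low-control mean inhibition plus three low-control SD, cut at about 11% in these data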;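 also: 0% = DMSO only wells and 100% = clavulanate high control wells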). To be noted: CCF4 FRET ratio, counterscreen, at 4.98 µM, hits give high values.
`O=C(/C=C/c1ccc(N2CCOCC2)cc1)c1ccccc1`: the inhibition is 31.2% (active).
Still for that read-out and setting: next, `O=C1c2cccc3c([N+](=O)[O-])ccc(c23)C(=O)N1CC1CCCO1` (centres undefined): 70.6% (active).
On the same count and under the same terms, with `CCN(CC)CCCC(C)n1c2nc(=O)[nH]c(=O)c-2nc2cc(Cl)ccc21` (centres undefined) the figure was 40% (active).
On to `O=C(Nc1ccccc1Cl)/C(Cl)=C(\Cl)S(=O)c1ccccc1` (centres undefined), for which the inhibition was 37.3% (active).
`COc1ccccc1N1N=C(c2cccs2)CC1c1ccccc1` (centres undefined): the inhibition is 65.6% (active).
As to `O=C1NC(=O)C2C1C(c1ccc([N+](=O)[O-])cc1)=NN2Cc1ccccc1` (centres undefined), the inhibition was 51.9% (active).
On to `Cc1cccc(COc2ccccc2/C=N/Nc2ccc([N+](=O)[O-])cc2)c1`, for which the inhibition was 50.4% (active).

The target of the next assay is Photoreceptor-specific nuclear receptor (Homo sapiens) (UniProt Q9Y5X4). As to the kind of experiment: NR2E3 agonist confirmation in cells, cell-based, luminescence, CHO-S two-hybrid (AID 624378;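 active = average inhibition above a cutoff equal to the mean inhibition of all tested compounds plus one SD, cut at about 70% in these data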;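 also: 0% = DMSO in NR2E3 cells and 100% = DMSO in cells lacking NR2E3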). The settings on record: CHO-S mammalian two-hybrid NR2E3-NCOR, luciferase luminescence; at 3.98 µM; hits give high values.
Photoreceptor-specific nuclear receptor (Homo sapiens), sequence (Q9Y5X4 whole entry, looked up): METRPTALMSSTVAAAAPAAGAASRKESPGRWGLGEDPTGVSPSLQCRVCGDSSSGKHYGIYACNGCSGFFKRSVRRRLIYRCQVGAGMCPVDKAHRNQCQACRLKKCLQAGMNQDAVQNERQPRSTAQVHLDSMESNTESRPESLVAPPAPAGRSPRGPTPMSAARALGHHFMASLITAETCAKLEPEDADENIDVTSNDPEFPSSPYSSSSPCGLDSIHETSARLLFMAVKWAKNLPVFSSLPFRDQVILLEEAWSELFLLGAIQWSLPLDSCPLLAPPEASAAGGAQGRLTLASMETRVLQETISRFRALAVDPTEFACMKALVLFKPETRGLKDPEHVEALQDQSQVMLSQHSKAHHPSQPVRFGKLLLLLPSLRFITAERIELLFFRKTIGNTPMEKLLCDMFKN
Turning to `COc1ccc2c(c1)c(=Cc1ccc(N(C)C)cc1)c1cc(-c3ccccc3)[n+](C)n12`, the inhibition was 99% (active).
As for `CN(O)C(=S)c1ccccc1`, the inhibition was -14.5%.
For `O=C(Nc1ccccc1Cl)/C(Cl)=C(\Cl)S(=O)c1ccccc1` (centres undefined), the inhibition was 90.1% (active).
Take `CCCCCCCCn1c2c(c(=N)c3c1CCC3)CCCC2`: the inhibition was 99.3% (active).

Test system in a further assay: not listed separately
As to the kind of experiment: GAL4-VP16 reporter modulators, confirmation, counter-screen for NR2E3 agonist project, cell-based, luminescence, CHO-S, high throughput (AID 624379;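 active = mean inhibition above a cutoff equal to the average over all tested compounds plus one standard deviation, cut at about 70% in these data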;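 also: luciferase from a UAS reporter driven by GAL4-VP16 transactivation; 0% = DMSO with VP16-transfected cells and 100% = DMSO with cells lacking VP16; higher means less reporter light so more repression of VP16 activity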). The settings on record: CHO-S GAL4-VP16 luciferase reporter, at 3.98 µM, hits give high values.
`COc1ccc2c(c1)c(=Cc1ccc(N(C)C)cc1)c1cc(-c3ccccc3)[n+](C)n12`: the inhibition was 81.4% (active).
Same read-out and setting: with `CN(O)C(=S)c1ccccc1` the figure was -3.62%; with `O=C(Nc1ccccc1Cl)/C(Cl)=C(\Cl)S(=O)c1ccccc1` (centres undefined), 47.4%; with `CCCCCCCCn1c2c(c(=N)c3c1CCC3)CCCC2`, 91.4% (active).

The values are drawn from PubChem BioAssay.
